This is an account of results in PubChem BioAssay.

SMILES strings stand for the structures.

The test is described as follows: JC-1 mitochondrial signal, unstimulated HepG2 cells – cell-based, JC-1 fluorescence, 24 h, 100 nL compound, profiling panel (AID 1167). Note: test concentration not given here. As to conditions: HepG2 mitochondrial potential, higher = more signal.
`C=CCC(OC(C)=O)[C@@H]1[C@@H](N(Cc2ccc(-c3ccccc3)cc2)C(=O)Cc2ccc(OC)cc2)c2cc(OCCCO)ccc2N1C(=O)c1ccc2ccccc2n1` (stereo not given in full) showed a z-score of 2.56.

Take `COc1ccc(C#Cc2ccc3c(c2)[C@]2(C(=O)N3)[C@H](C(=O)NC[C@H](O)c3ccccc3)[C@H]3C(=O)O[C@H](c4ccccc4)[C@H](c4ccccc4)N3[C@@H]2c2ccc(OCCO)cc2)cc1`: the z-score is -1.51.

For `COCCOC(=O)N1C(=O)[C@@]2(c3cc(C#CC4(O)CCCCCC4)ccc31)[C@H](C(=O)N1CCCCCCC1)[C@H]1C(=O)O[C@H](c3ccccc3)[C@H](c3ccccc3)N1[C@@H]2c1ccccc1OCCO`, the z-score was -0.679.

For the compound `COC(=O)c1ccc(OC)c(/C=C\CC(OC(C)=O)c2ccccc2)c1` (stereo not given), the z-score was -0.995.

`Cc1ccc([C@H]2C(C(=O)O)=C[C@@H](C)N2S(=O)(=O)c2ccc(C)cc2)cc1` returned a z-score of -1.15.

`NCCCCCCNC(=O)[C@H]1C[C@H]2C(=O)NCC(=O)N2[C@H]1c1cccc(OCCO)c1` displayed a z-score of 2.48.

As for `COc1ccc(CCN2C(=O)[C@@]3(Cc4ccccc42)c2ccccc2C(=O)N(Cc2ccccc2Cl)[C@H]3c2ccc(CO)cc2)cc1`, the z-score came to 0.308.

With `C=CC[C@@H](OC(=O)Nc1ccc(OC)cc1)c1ccc(O)c2ccccc12`, the z-score is -3.28.

`CC(C)C[C@@H]1NC(=O)[C@@H]2C[C@H](C(=O)NCCCCCC[N+](C)(C)C)[C@H](c3ccc(O)cc3)N2C1=O` registered a z-score of -0.595.

`O=C1C=CC(=O)[C@@H]2CC(COc3ccccc3)=C3[C@@H](CCc4ccccc4)OB(O)C[C@@H]3[C@H]12` had a z-score of -3.77.

In the case of `CN(C)CCCCNC(=O)[C@H]1C[C@H]2C(=O)N[C@@H](Cc3ccccc3)C(=O)N2[C@H]1c1ccc(O)cc1`, the z-score was -0.77.

`CCCC[C@H]1OB(O)C[C@H]2C1=C(C)C[C@H]1C(=O)N(Cc3ccccc3)C(=O)[C@H]12` came in with a z-score of -0.432.

For the compound `C=C[C@@H](COC(C)=O)N(Cc1ccc([N+](=O)[O-])cc1)S(=O)(=O)c1ccc(Br)cc1`, the z-score was determined as 0.64.

For the compound `COc1ccc([Si](C)(C)[C@@H]2[C@@H](CCn3cc([C@H](O)c4ccccc4)nn3)O[C@]3(C(=O)N(Cc4ccc(N5C(=O)c6cccc7cccc5c67)cc4)c4ccccc43)[C@H]2C)cc1`, the z-score was determined as 2.05.

As for `CC(C)(C)OC(=O)CC[C@@]1(C(=O)NCCN2CCOCC2)N=C(c2ccc(OCCCO)cc2)O[C@@H]1c1ccccc1`, the z-score is -0.0256.

With `O=C1O[C@@H](c2ccccc2)[C@@H](c2ccccc2)N2[C@@H](c3ccccc3OCCO)[C@]3(C(=O)Nc4ccc(C#CC5(O)CCCCCC5)cc43)[C@@H](C(=O)Nc3nc4ccccc4s3)[C@H]12`, the z-score was -2.67.

Consider `COCCOC(=O)N1C(=O)[C@@]2(c3cc(C#CCNC(N)=O)ccc31)[C@H](c1ccc(OCCO)cc1)N1[C@H](c3ccccc3)[C@H](c3ccccc3)OC(=O)[C@H]1[C@@H]2C(=O)N1CCc2cc(OC)c(OC)cc2C1`, for which the z-score was -1.04.

Regarding `CCOC(=O)C[C@H]1[C@H](OC(=O)c2ccc(C(=O)c3ccccc3)cc2)[C@@H](NC(=O)C2CCCCC2)c2cc(OCCCO)ccc2N1C(=O)c1ccccc1`, the z-score amounted to 1.4.

The compound `CC(C)=CCCC(C)=CC(O)C1C=CC2C(=O)N(c3ccccc3)C(=O)C2N1Nc1ccccc1` (stereo not given) displayed a z-score of -2.

The compound `COC(=O)[C@@]1(Cc2ccc(OC)cc2)[C@H]2c3cc(C(=O)N4CCCC4)n(CCc4c[nH]c5cc(F)ccc45)c3C[C@H]2CN1C(=O)c1ccccc1` returned a z-score of -0.37.

In the case of `Cc1ccc(F)cc1S(=O)(=O)N[C@@H]1CCN(Cc2ccc(-c3ccccc3)cc2)C1`, the z-score is -1.82.

Compound `COC(=O)[C@@]1(Cc2ccc(OC)cc2)[C@H]2c3cc(C(=O)N(C)C)n(Cc4c(OC)[nH]cc(C)c4=O)c3C[C@H]2CN1C(=O)c1ccccc1` came in with a z-score of 1.95.

`[N-]=[N+]=Nc1ccccc1[C@H]1OC(c2ccc(OCCCO)cc2)=N[C@@]1(CCS(=O)(=O)c1ccccc1)C(=O)O` came in with a z-score of -3.45.

For the compound `COC(=O)c1ccc(C(O)C2C=CC3C(=O)N(C)C(=O)C3N2NC(=O)OC(C)(C)C)o1` (stereo not given), the z-score was -1.28.

Turning to `CC=CC(O)C1C=CC2C(=O)N(c3ccccc3)C(=O)C2N1Nc1ccc(C(C)C)cc1` (stereo not given), the z-score was -1.09.

Turning to `O=C1C[C@@](C(=O)NC2CC2)(c2ccc([N+](=O)[O-])cc2)[C@@H](c2ccc(CO)cc2)N1CC12CC3CC(CC(C3)C1)C2`, the z-score was -0.881.

Compound `COc1ccc(C(O)C2C=CC3C(=O)N(C)C(=O)C3N2Nc2ccccc2)cc1OCc1ccccc1` (stereo not given) registered a z-score of -1.7.

`[N-]=[N+]=NCc1ccccc1C[C@@]1(C(=O)N2CCOCC2)N=C(c2ccc(OCCCO)cc2)O[C@@H]1c1ccccc1CN=[N+]=[N-]` returned a z-score of 0.883.

As to `CN1C(=O)C2C=CC(C(O)c3ccccn3)N(Nc3ccccc3)C2C1=O` (stereo not given), the z-score was -0.562.

Consider `COc1ccc(C#Cc2ccc3c(c2)[C@]2(C(=O)N3)[C@H](c3ccc(O)cc3)N3[C@H](c4ccccc4)[C@H](c4ccccc4)OC(=O)[C@H]3[C@@H]2C(=O)N2CCCCCCC2)cc1`, for which the z-score turned out to be 0.269.

As for `O=C1OCCC=C[C@H]2OC34C=CCN(Cc5ccccc5)C(=O)[C@H]3N(CCCCCO)C(=O)[C@@H]4C12` (stereo not given in full), the z-score was determined as 0.756.

For the compound `COC(=O)C(CC#Cc1ccc2c(c1)[C@]1(C(=O)N2)[C@H](C(=O)NC[C@H](O)c2ccccc2)[C@H]2C(=O)O[C@H](c3ccccc3)[C@H](c3ccccc3)N2[C@@H]1c1ccc(OCCO)cc1)C(=O)OC`, the z-score is -1.06.

The compound `COCCOC(=O)N1C(=O)[C@@]2(c3cc(C#CCNC(N)=O)ccc31)[C@H](c1ccc(O)cc1)N1[C@H](c3ccccc3)[C@H](c3ccccc3)OC(=O)[C@H]1[C@@H]2C(=O)NC[C@H](O)c1ccccc1` yielded a z-score of -1.48.

With `COC(=O)[C@@]1(Cc2ccccc2)[C@H]2c3cc(C(=O)N4CCCC4)n(Cc4ccc(C)o4)c3C[C@H]2CN1C(=O)c1ccccc1`, the z-score is 1.78.

Compound `COCC(=C=CC[C@H](O)c1ccc(OCCO)cc1)C[C@H](O)c1cc(Cl)cc(Cl)c1O` gave a z-score of -0.0342.
